Results on 40 compounds are retold here after PubChem BioAssay (NCATS).

Each structure is given as a SMILES string. Inconclusive results are not listed. A call without a number means that no potency is given here. Active and inactive are the calls of the source. Calls come from the whole dose curve; as a rule, active = well fitted inhibition curve with a large enough effect; inconclusive = small, poorly fitted or top-dose-only effect; inactive = flat fitted curve, though single readings scatter.
Potency is the fitted concentration of half-maximal effect.

In the assay the test system is MKL-1. The assay can be described thus: qHTS assay to identify novel small-molecules to repurpose for Merkel cell carcinoma treatment (AID 1296009). Note: nearly all actives have a fitted effect of over 60% in size. The conditions noted are these: MCC and control cell lines, CellTiter-Glo viability, 72 h; series mostly up to 46 µM. The text has this:
MCC is a rare and aggressive neuroendocrine skin cancer with limited treatment options. Approximately 80% of MCCs have the Merkel cell polyomavirus (MCPyV) DNA integrated into the host genome (virus-positive: VP-MCC) and viral oncogenes drive oncogenesis. The remaining MCCs are virus-negative (VN-MCC) and are caused by UV mutagenesis. To identify novel treatments for VP-MCC and/or VN-MCC we screened three VP-MCC cell lines (WAGA, MKL-1, MKL-2), three VN-MCC cell lines (MCC-13, MCC-26, UISO), and four immortalized, non-transformed control cell lines (HaCaT, HEK293T, CRL7250, NIH-3T3) against ~2,400 compounds in the NCGC Pharmaceutical Collection (NPC) and ~1,900 compounds in the Mechanism Interrogation PlatE (MiPE). Using cell viability as a readout (CellTiter-Glo assay) we found both overlapping and distinct drugs that can be repurposed for the treatment of VP-MCC and VN-MCC.
A high-throughput screen was conducted in 1536-well white flat bottom plates (Corning) on a Kalypsys robotic system. Cell lines WAGA, MKL-1, MKL-2, MCC-13, MCC-26, UISO, HaCaT, HEK293T, CRL7250, and NIH-3T3 were screened against 2 small molecule annotated drug libraries NPC and MIPE in dose response (8 and 11 pt. respectively) measuring cell viability after 72 hours of incubation. […] A 1,536 pintool (Kalypsys) was used to transfer 23 nL of compound in DMSO to the 1,536-well assay plates. After 72 hr incubation at 37 degree celsius, 2.5 uL of CellTiter-Glo (Promega) was dispensed into each well using a BiorapTR. Plates were incubated at room temperature for 10 min, transferred to a ViewLux (PerkinElmer) and the luminescence was recorded using an exposure time of 2 seconds. Relative luminescence units (RLUs) were normalized to in-plate controls (no cells as a positive (cytotoxicity) control, DMSO as negative control) and the normalized data was processed using NCATS in-house software.
In the case of `CN(C)CC[C@@H](c1ccc(Br)cc1)c1ccccn1`, the Potency entry was “inactive”. In the case of `C#CCN(C)CCCOc1ccc(Cl)cc1Cl`, the Potency entry is “inactive”. As to `Fc1ccc(C(c2ccc(F)cc2)N2CCN(C/C=C/c3ccccc3)CC2)cc1`, the Potency entry is “inactive”. For the compound `CCN(CC)CCNC(=O)c1cc(S(C)(=O)=O)ccc1OC`, the Potency result was “inactive”. For `CC(C(=O)O)c1ccc(CC2CCCC2=O)cc1` (stereo not given), the Potency entry is “inactive”.

With `C[N+](C)(C)CCOC(=O)CCC(=O)OCC[N+](C)(C)C`, the Potency result was “inactive”. Take `NC(Cc1ccc(Cl)cc1)C(=O)O` (stereo not given): the activity change, negative = cytotoxicity was 8.15% [at 0.597 µM] (inactive). As for `O=C(O)CCCCCCCC(=O)O`, the Potency result is “inactive”.

As to `CCCCNc1ccc(C(=O)OCCN(C)C)cc1`, the Potency entry is “inactive”. `C(=C\c1ccccc1)/CN1CCN(C(c2ccccc2)c2ccccc2)CC1`: the Potency entry was “inactive”. Turning to `NCCCNCCSP(=O)(O)O`, the activity change, negative = cytotoxicity is 15.3% [at 9.22 µM] (inactive). In the case of `CN(C(=O)CCCOc1ccc2[nH]c(=O)ccc2c1)C1CCCCC1`, the Potency result is “inactive”. Take `COc1ccc(CN(CCN(C)C)c2ccccn2)cc1`: the Potency result was “inactive”. As for `Brc1c(NC2=NCCN2)ccc2nccnc12`, the Potency entry is “inactive”. `CCN1CCc2nc(N)oc2CC1`: the Potency result was “inactive”.

Consider `CCO/C([O-])=N/c1c[n+](N2CCOCC2)no1`, for which the Potency result was “inactive”. On to `OCCN1CCN(CCCN2c3ccccc3C=Cc3ccccc32)CC1`, for which the Potency result is “inactive”. Consider `CCCCOCCOCCOCc1cc2c(cc1CCC)OCO2`, for which the Potency result is “inactive”.

Turning to `Cc1nc2sccn2c(=O)c1CCN1CCC(=C(c2ccc(F)cc2)c2ccc(F)cc2)CC1`, the Potency entry was “inactive”. Consider `CNCCC(Oc1ccccc1OC)c1ccccc1` (stereo not given), for which the Potency entry was “inactive”. Consider `Cc1nnc(SCC2=C(C(=O)O)N3C(=O)[C@@H](NC(=O)Cn4cnnn4)[C@H]3SC2)s1`, for which the Potency entry was “inactive”. As for `Nc1c2c(nc3ccccc13)CCCC2O` (stereo not given), the Potency result was “inactive”. Take `C[n+]1cc2c3c(ccc2c2ccc4cc5c(cc4c21)OCO5)OCO3`: the Potency is 1460 nM (active). Consider `CN1CCN(CC(=O)N2c3ccccc3C(=O)Nc3cccnc32)CC1`, for which the activity change, negative = cytotoxicity was -1.15% [at 4.84 µM] (inactive). On to `CCCCCN(CCCCC)C(=O)C(CCC(=O)O)NC(=O)c1ccc(Cl)c(Cl)c1` (stereo not given), for which the Potency result is “inactive”. In the case of `NC(N)=N/N=C/c1c(Cl)cccc1Cl`, the Potency entry is “inactive”.

`C[C@H](CS)C(=O)N1CCC[C@H]1C(=O)O`: the Potency result was “inactive”.

Take `COc1cc(C(=O)OCCCN2CCCN(CCCOC(=O)c3cc(OC)c(OC)c(OC)c3)CC2)cc(OC)c1OC`: the Potency result was “inactive”.

On to `CNC1(C)C2CCC(C2)C1(C)C` (stereo not given), for which the Potency result was “inactive”.

Consider `CN=C(NC#N)NCCSCc1nc[nH]c1C`, for which the Potency entry was “inactive”.

Turning to `CCOC(=O)c1cnc2c(cnn2CC)c1NN=C(C)C`, the Potency entry is “inactive”.

`CC(C)(C)NCC(O)c1cc(O)cc(O)c1` (stereo not given): the Potency entry was “inactive”. Same read-out and setting: with `CN1C[C@H](C(=O)N[C@]2(C)O[C@@]3(O)[C@@H]4CCCN4C(=O)[C@H](Cc4ccccc4)N3C2=O)C[C@@H]2c3cccc4[nH]cc(c34)C[C@H]21` the entry was “inactive”. Regarding `CCCN(CCC)C(=O)C(CCC(=O)O)NC(=O)c1ccccc1` (stereo not given), the Potency result is “inactive”. For the compound `O=C(O)CN(CCOCCOCCN(CC(=O)O)CC(=O)O)CC(=O)O`, the activity change, negative = cytotoxicity was 14.4% [at 0.597 µM] (inactive).

Regarding `O=C1CC2(CCCC2)CC(=O)N1CCCCN1CCN(c2ncccn2)CC1`, the Potency result is “inactive”. For the compound `COCCc1ccc(OCC(O)CNC(C)C)cc1` (stereo not given), the Potency entry is “inactive”. The same measure, in the same setting: with `c1cc(CN2CCCCC2)cc(OCCCNc2nc3ccccc3s2)c1` the entry was “inactive”; with `Cc1scc2c1N(C(=O)CN1CCN(C)CC1)c1ccccc1NC2=O`, “inactive”; with `Cc1nc2ccccn2c(=O)c1CCN1CCC(C(=O)c2ccc(F)cc2)CC1`, “inactive”.
